Active and inactive are the calls of the source. A call without a number means that no potency is given here. Calls follow the shape of the dose curve; as a rule, active = well fitted curve in the direction sought with a large enough effect in the repeat runs; inconclusive = weak or mixed curves; inactive = flat fitted curve, though single readings scatter.
assay: qHTS assay to test for compound auto fluorescence at 590 nm (red) in HepG2 cell free culture (AID 720684); conditions: cell-free medium autofluorescence, red 540/590 nm; series mostly up to 46 µM
Procedure, shortened: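 Compounds are added to culture medium (MEM, 10% FBS) lacking cells, then fluorescence is read at excitation 540 nm, emission 590 nm, with Rose Bengal sodium as the equivalency standard.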
Tags tell the direction and shape of the fitted curve or compound fluorescence and quenching.

| Compound | outcome |
| --- | --- |
| CN1[C@@H](CC(=O)c2ccccc2)CCC[C@H]1C[C@H](O)c1ccccc1 | inactive |
| CN1CCN(CCCN2c3ccccc3Sc3ccc(Cl)cc32)CC1 | inactive |
| CCCCCCCCCC[N+](C)(CCCCCCCCCC)CCC[Si](OC)(OC)OC | inactive |

assay: qHTS assay to test for compound auto fluorescence at 460 nm (blue) in HepG2 cell free culture (AID 720685); conditions: Cell-free culture medium, blue autofluorescence 405/460 nm; series mostly up to 46 µM; also: potency is read from the fitted curve at half-maximal effect
Procedure, shortened: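 Compound (23 nL) or DMSO pinned into cell-free MEM with 10% FBS; blue fluorescence read at 405/460 nm excitation/emission, expressed as auto-fluorescence equivalency to triamterene.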

| Compound | Potency |
| --- | --- |
| CC12CCC(C1)C(C)(C)C2=O (stereo not given) | inactive |
| CCCCCCCC/C=C\CCCCCCCC(=O)N(CCO)CCO | inactive |
| C[C@H](O)CN(C)C | inactive |
| C[C@H](Cc1ccc(O)c(O)c1)[C@@H](C)Cc1ccc(O)c(O)c1 | inactive |
| CCCOC(=O)c1ccc(O)cc1 | inactive |
| NCC1CCC(C(=O)O)CC1 (stereo not given) | inactive |
| CN(C)CCc1c[nH]c2ccc(Cn3cncn3)cc12 | inactive |
| CN(Cc1ccccc1)Cc1ccccc1 | inactive |
| CN1C(=O)C[C@@H](C(=O)N[C@@H](Cc2cnc[nH]2)C(=O)N2CCC[C@H]2C(N)=O)NC1=O | inactive |
| O=C(N[C@H](CO)[C@H](O)c1ccc([N+](=O)[O-])cc1)C(Cl)Cl | inactive |
| COc1cc(NS(C)(=O)=O)ccc1Nc1c2ccccc2nc2ccccc12 | 12.6 µM [fluorescent] (active) |
| N[C@@H](Cc1ccc(O)c(O)c1)C(=O)O | inactive |
| CCCn1c(=O)[nH]c(=O)c2[nH]cnc21 | inactive |
| N=C(N)c1ccc(/C=C/c2ccc(C(=N)N)cc2O)cc1 | inactive |
| O=C1c2ccccc2-c2n[nH]c3cccc1c23 | 12.6 µM [fluorescent] (active) |
| O=C1CC[C@@H](C(=O)N[C@H]2C[C@@H]2c2ccccc2)N1 | inactive |
| CC12CCC(C[N+](C)(CCC[N+](C)(C)C)C1)C2(C)C (stereo not given) | inactive |
| CC(O)(c1ccc(Cl)cc1)c1ccc(Cl)cc1 | inactive |
| CC(C)(COP(=O)(O)OP(=O)(O)OC[C@H]1O[C@@H](n2cnc3c(N)ncnc32)[C@H](O)[C@@H]1OP(=O)(O)O)C(O)C(=O)NCCC(=O)NCCS (stereo not given in full) | inactive |

| Compound | Potency |
| --- | --- |
| CN=C(N)NCCC[C@H](N)C(=O)O | inactive |
| Cc1cc(CC(C)CC(C)(C)C)n(O)c(=O)c1 (stereo not given) (tested in a mixture with another compound) | inactive |
| O=P(O)(O)CP(=O)(O)O | inactive |
| CC(=O)OCC(=O)[C@@]1(O)CC[C@H]2[C@@H]3C[C@H](C)C4=CC(=O)C=C[C@]4(C)[C@H]3[C@@H](O)C[C@@]21C | inactive |
| CCCOC(=O)c1ccccc1O | inactive |
| CCCCCCCCCCCCCCCCCCNC(=O)OC1CCN(C(=O)OC[C@H](COC(=O)N(Cc2cccc[n+]2CC)C(=O)c2ccccc2OC)OC)CC1 | inactive |
| CC(Cc1ccc(O)c(O)c1)C(C)Cc1ccc(O)c(O)c1 (stereo not given) | inactive |
| CCCCCCCC[N+](C)(C)CCCCCCCC | inactive |
| CC(CNC(=O)c1cccnc1)NC(=O)c1cccnc1 (stereo not given) | inactive |
| O=C(O)COc1ccccc1/C=N/NC(=O)c1ccncc1 | inactive |
| O=C(O)CCCC/C=C(\c1ccccc1)c1cccnc1 | inactive |
| CCC1OC(=O)C[C@@H](O)[C@H](C)[C@@H](O[C@@H]2O[C@H](C)C[C@H](N(C)C)[C@H]2O)[C@@H](CC=O)C[C@@H](C)C(=O)/C=C/[C@]2(C)OC2C1C (stereo not given in full) | inactive |
| SC1CCCCC1 | inactive |
| NC[C@H]1O[C@H](O[C@H]2[C@H](O)[C@@H](O[C@H]3O[C@H](CO)[C@@H](O)[C@H](N)[C@H]3O)[C@H](N)C[C@@H]2N)[C@H](N)C[C@@H]1O | inactive |
| NCC[C@H](O)C(=O)N[C@@H]1C[C@H](N)[C@@H](O[C@H]2O[C@H](CN)CC[C@H]2N)[C@H](O)[C@H]1O[C@H]1O[C@H](CO)[C@@H](O)[C@H](N)[C@H]1O | inactive |
| CN1[C@@H](CC(=O)c2ccccc2)CCC[C@H]1C[C@H](O)c1ccccc1 | inactive |
| CN1CCN(CCCN2c3ccccc3Sc3ccc(Cl)cc32)CC1 | inactive |
| CCCCCCCCCC[N+](C)(CCCCCCCCCC)CCC[Si](OC)(OC)OC | inactive |

— PubChem BioAssay (Tox21)
